Data on 40 molecules can be found in PubChem BioAssay AID2113 (National Center for Advancing Translational Sciences (NCATS), 2009).

Records with an inconclusive call do not appear. Active and inactive are the calls of the source. Calls follow the shape of the dose curve; as a rule, active = well fitted curve in either direction with a large enough effect; inconclusive = small, poorly fitted or top-dose-only effect; inactive = no such curve, though single readings can be large or run the other way.
Potency is read from the fitted curve at half-maximal effect.

This experiment deals with Lysosomal alpha-glucosidase (Homo sapiens) (UniProt P10253). Kind of experiment: Confirmation of Inhibitors and Activators of Human alpha-Glucosidase From Spleen Homogenate. As to activity change, both directions: 0% is about no effect. The settings on record: alpha-glucosidase enzyme activity; series mostly up to 60.5 µM; activity change, both directions: at the top concentration. The source says:
NIH Chemical Genomics Center [NCGC]
NIH Molecular Libraries Probe Production centers Network [MLPCN]
Assay Submitter (PI): Wei Zheng
Alpha-glucosidase is responsible for hydrolysis of terminal, non-reducing 1,4-linked alpha-D-glucose residues with release of alpha-D-glucose. It is a lysosomal hydrolase that is required for the degradation of a small percentage (1-3%) of cellular glycogen in human. Deficiency of this enzyme results in glycogen-storage disease type II (GSDII), also referred to as Pompe disease, an autosomal recessive disorder. Structurally normal glycogen is accumulated in lysosomes and cytoplasm in affected patients, primarily in muscle tissues. Excessive glycogen storage within lysosomes may interrupt normal functioning of other organelles and leads to cellular injury. In turn, this leads to enlargement and dysfunction of the entire organ involved (eg, cardiomyopathy and muscle weakness).
It has reported that the improper folding and trafficking of alpha-glucosidase resultinged from the genetic mutations may account for a significant number of Pomrope patients. […] We optimized this alpha-glucosidase assay in 1536-well plate format for identifying the novel small molecule inhibitors with the structures other than the sugar analogs in order to develop the new pharmacological chaperones. In particular, this assay is directed towards discovering compounds active in a more natural setting, tissue homogenate, that may have been missed by screens of the purified enzyme under more stringent conditions. This assay attempted to confirm hits from the primary screening.
NCGC Assay Protocol Summary:
This is a fluorogenic enzyme assay with 4-methylumbelliferyl-alpha-D-glucopyranoside as the substrate and human spleen homogenate containing alpha-glucosidase as the enzyme preparation. Upon hydrolysis of this fluorogenic substrate, the resulting product, 4-methylumbelliferone (which excites at 365 nm and emits at 440 nm) can be detected by a fluorescence plate reader. Data were normalized to the controls for basal activity (without enzyme) and 100% activity (with enzyme). The AC50 values were determined from concentration-response data modeled with the standard Hill equation.
Assay buffer: 50 mM citric acid (titrated with potassium phosphate to pH 5.0), 0.01% Tween-20 (pH 5.0 is an optimal condition for this enzyme assay)
1536-well assay protocol for the alpha-glucosidase from human spleen homogenate:
(1) Add 2 ul/well spleen homogenate (1 ug)
(2) Add 23 nL compounds in DMSO solution. The final titration was 0.5 nM to 58 uM.
(3) Add 2 ul of substrate (1 mM final)
(4) Incubate at 37 C for 40 min
(5) Add 2 ul stop solution (1M NaOH and 1M Glycine mixture, pH 10)
(6) Detect the assay plate in a ViewLux plate reader (PerkinElmer) with Ex=365 nm and Em=440nm.
Keywords: Alpha-glucosidase, Pompe Disease, pharmacological chaperone, chaperone therapy, high throughput screening, alpha-glucosidase inhibitor, MLSMR, MLSCN, NIH Roadmap, qHTS and NCGC
With `NC(=NCc1ccccc1)NC(=O)c1nc(Cl)c(N)nc1N`, the “activity change, both directions” value is -54% (inactive).
Take `CCOC(=O)CCc1cccc2c1CCC2=O`: the “activity change, both directions” value is 0.796% [at 31.5 µM] (inactive).
`c1ccc(-n2c(-c3cccs3)nc3nc4ccccc4nc32)cc1`: the “activity change, both directions” value is 17.9% (inactive).
The same measure, in the same setting: as for `O=S(=O)(c1cccnc1)N1CCOCC1`, the figure is -4.01% (inactive); as for `Cc1noc(C)c1S(=O)(=O)N(CC(=O)N1CCc2ccccc21)c1ccc(C(C)C)cc1`, 2.08% (inactive).
The same measure, in the same setting: as for `CCC(=O)N1CCN(c2ccc(Cl)cc2NC(=O)c2ccc(N3CCCC3)c([N+](=O)[O-])c2)CC1`, the figure is -0.875% [at 31.5 µM] (inactive); as for `Cc1ccc(S(=O)(=O)N(C)C)cc1NC(=O)COC(=O)Cc1ccc(Br)cc1`, 2.8% (inactive).
On the same count and under the same terms, the result for `COc1ccc(CCn2c(N)cc(=O)[nH]c2=S)cc1OC` reads -3.28% [at 31.5 µM] (inactive); that for `O=C(/C=C/c1ccc(O)c(O)c1)c1ccc(O[C@@H]2O[C@H](CO)[C@@H](O)[C@H](O)[C@H]2O)c(O)c1O`, -46.4% (inactive).
Regarding `O=C(Cn1c(=O)[nH]n(-c2ccccc2)c1=O)N1CCCc2ccccc21`, the “activity change, both directions” value was 0.235% [at 31.5 µM] (inactive).
As to `C(=C/c1ccc2ccccc2n1)/c1ccc2c(c1)OCO2`, the “activity change, both directions” value is 9.52% (inactive).
Consider `CC(=O)N1CCN(c2ccc(NS(=O)(=O)c3ccc4c(c3)CC(=O)N4)cc2)CC1`, for which the “activity change, both directions” value is -25.7% [at 132 µM] (inactive).
For `O=c1oc2ccc(Cl)cc2cc1-c1nc2c(s1)CCCC2`, the “activity change, both directions” value is 15.9% (inactive).
Same read-out and setting: the result for `OCCNc1nc(-c2cccs2)nc2ccccc12` reads 0.945% (inactive).
Same read-out and setting: as for `O=C(NC(C(=O)c1ccccc1)n1ccc(=O)[nH]c1=O)c1ccccc1` (stereo not given), the figure is -4.26% [at 31.5 µM] (inactive); as for `C=C(C)CC(NCc1ccco1)c1ccc(OC)cc1` (stereo not given), 4.39% (inactive); as for `COc1ccc(CCn2c(N)cc(=O)[nH]c2=O)cc1OC`, -1.76% [at 31.5 µM] (inactive).
With `CCCN1CNc2c(c(=O)[nH]c(=S)n2CCc2cccs2)C1`, the Potency was 35.5 µM (active).
For `CCC(C)Nc1nc(-c2cccc(OC)c2O)nc2ccccc12` (stereo not given), the “activity change, both directions” value is 2.75% (inactive).
On to `O=C(O)c1cc2c(ccc3ccccc32)o1`, for which the “activity change, both directions” value is -0.045% [at 31.5 µM] (inactive).
For `CCCN1CNc2c(c(=O)[nH]c(=S)n2CCc2cccc(OC)c2)C1`, the Potency was 15.8 µM (active).
In the case of `CCCCn1c(CN2CCN(c3cccc(Cl)c3)CC2)nc2c1c(=O)n(C)c(=O)n2C`, the “activity change, both directions” value was -2.65% [at 31.5 µM] (inactive).
Turning to `CC(=O)c1ccc(S(=O)(=O)N2CCOCC2)cc1`, the “activity change, both directions” value was -1.31% (inactive).
The same measure, in the same setting: as for `Cc1ccc2c(c1)c1ncnc(N3CCC4(CC3)OCCO4)c1n2C`, the figure is 8.53% [at 31.5 µM] (inactive).
On the same count and under the same terms, the result for `COc1ccc(/C=C/c2nnc(NC(C)=O)s2)cc1` reads 1.39% (inactive); that for `CCC1OC23CCCCC2C(C#N)(C(=N)O3)C1(C#N)C#N` (stereo not given), 2.02% [at 31.5 µM] (inactive); that for `COC(=O)c1ccccc1S(=O)(=O)N1CCOCC1`, -14% (inactive).
Regarding `Cc1cccn2c(=O)c(/C=C(\C#N)C(=O)NC3CCS(=O)(=O)C3)c(N3CCC(C)CC3)nc12` (stereo not given), the Potency was 11.2 µM (active).
For the molecule `CC(=O)c1ccc(N2CCN(S(=O)(=O)c3ccc4c(c3)C(=O)OC4)CC2)cc1`, the “activity change, both directions” value is -1.65% (inactive).
Still for that read-out and setting: the result for `COc1ccc(C(=O)NC2(C(F)(F)F)C(=O)Nc3c2c(=O)[nH]c(=O)n3CCc2ccc(OC)c(OC)c2)cc1` (stereo not given) reads -0.6% [at 31.5 µM] (inactive); that for `O=C(Nc1ccccc1)C1CCN(S(=O)(=O)c2ccccc2)CC1`, 0.601% (inactive); that for `Clc1cc2c(cc1/C=C/c1ccc3ccccc3n1)OCO2`, 5.58% (inactive).
For `CCOC(=O)C(CC)(CCC(=O)O)c1csc(Nc2ccc(C)cc2)n1` (stereo not given), the “activity change, both directions” value was 15% [at 31.5 µM] (inactive).
Still for that read-out and setting: the result for `CC(=O)Nc1cccc2c1C(=O)NC2=O` reads -1.43% [at 31.5 µM] (inactive); that for `CCc1ccc(N=CC23c4ccccc4C(c4ccccc42)C2C(=O)N(c4ccc(OC)cc4)C(=O)C23)cc1` (stereo not given), 2.73% [at 31.5 µM] (inactive).
Same read-out and setting: as for `Nc1ccccc1S(=O)(=O)N1CCOCC1`, the figure is 3.59% (inactive).
For `COc1ccc(CCn2c3c(c(=O)[nH]c2=S)CN(C(C)C)CN3)cc1OC`, the Potency was 44.7 µM (active).
As to `O=S(=O)(c1ccc2ccccc2c1)N1CCOCC1`, the “activity change, both directions” value is -0.931% (inactive).
For the molecule `O=S(=O)(c1ccc(-c2ccccc2)cc1)N1CCOCC1`, the “activity change, both directions” value was 3.01% (inactive).
The same measure, in the same setting: as for `C(=C\c1nccc2c1[nH]c1ccccc12)/c1ccc2c(c1)OCO2`, the figure is 26.5% (inactive).
